Most compounds without a hit are left out; they make up all but 10% or so of the library.
L3MBTL1 inh: L3MBTL1 (human) inhibition | AlphaScreen L3MBTL1–H3K9me1 peptide binding | Q9Y468 | AID 485360 | 230,000 tested, 0.66% active | Potency, µM (titrated, usually from 57.1 µM), usual class: inhibitors; also: nearly all actives have a fitted effect of over 60% in size
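Read-out is AlphaScreen signal from streptavidin donor and nickel chelate acceptor beads (10 ug/mL final each) bridging L3MBTL1 (50 nM) and biotinylated K9-monomethylated H3(1-15) peptide (75 nM), after 30 min compound exposure at room temperature.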
HP1b binding inh: HP1-beta chromodomain-methylated histone interaction inhibition. Potency, µM (top dose mostly 114 µM), hits mostly inhibitors. AlphaScreen HP1-beta / biotin-H3K9me3 peptide binding. 390,000 tested, 0.56% active; also: nearly all actives have a fitted effect of over 70% in size
Target sequence (P83916 whole entry, looked up): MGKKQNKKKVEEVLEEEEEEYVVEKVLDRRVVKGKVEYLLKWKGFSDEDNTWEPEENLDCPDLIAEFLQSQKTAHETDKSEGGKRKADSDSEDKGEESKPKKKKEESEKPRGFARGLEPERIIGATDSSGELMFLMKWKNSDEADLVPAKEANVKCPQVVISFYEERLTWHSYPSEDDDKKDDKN
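HP1-beta protein (50 nM final) preincubated 30 min at room temperature with biotinylated H3(1-18)K9me3 peptide (50 nM) in PBS pH 7.4, 0.01% Tween-20, then compound added for 30 min. AlphaScreen streptavidin donor/nickel chelate acceptor beads (10 ug/mL final), 30 min dark, luminescence read.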
GLS inhibitor: glutaminase GLS (human) inhibition; O94925; GLS enzymatic activity, qHTS titration; Potency, µM (series often up to 45.5 µM), actives largely listed as inhibitors; 410,000 tested, 0.21% active; AID 624170
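Enzyme dispensed in phosphate buffer (45 mM, pH 8.2, 0.02% Tween-20), compounds pinned in, then 1 mM L-glutamine solution and the glutamate oxidase–HRP–Amplex Red mix added; fluorescence read immediately and again after 30 min at room temperature.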
G9a block: G9a (human) methyltransferase inhibition; Potency, µM (highest dose often 102 µM), hits mostly inhibitors; G9a H3K9 monomethylation, AlphaScreen, 2 h; 350,000 tested, 8.8% active; Q96KQ7; AID 504332; also: nearly all actives have a fitted effect of over 75% in size
Target sequence (Q96KQ7 913-1193 limits assumed): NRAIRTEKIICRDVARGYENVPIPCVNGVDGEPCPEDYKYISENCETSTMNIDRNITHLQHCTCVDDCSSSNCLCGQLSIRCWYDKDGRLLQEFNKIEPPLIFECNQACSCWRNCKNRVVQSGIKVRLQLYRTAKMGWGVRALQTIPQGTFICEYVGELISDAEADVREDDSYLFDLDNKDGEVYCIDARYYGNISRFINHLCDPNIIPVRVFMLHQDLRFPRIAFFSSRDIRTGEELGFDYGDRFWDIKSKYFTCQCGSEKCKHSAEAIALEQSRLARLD
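G9a (20 nM) preincubated 15 min RT with compounds, then 500 nM biotinylated H3K9 peptide and 20 uM SAM added; 2 h RT reaction. Monomethyl-H3K9 product detected by AlphaScreen with anti-H3K9me1 antibody, streptavidin donor and anti-rabbit IgG acceptor beads.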
JMJD2A Tudor inh: JMJD2A Tudor domain (human) inhibition | O75164 | AlphaScreen JMJD2A-Tudor / H3K4me3 peptide binding | Potency, µM (highest dose often 114 µM), actives largely listed as inhibitors | 390,000 tested, 4.4% active | AID 504339; also: nearly all actives have a fitted effect of over 50% in size
BAZ2B inh: inhibitors of human BAZ2B bromodomain | AlphaScreen BAZ2B-H3K14Ac peptide displacement | Potency, µM (highest dose often 114 µM), most hits filed as inhibitors | 360,000 tested, 4.4% active | AID 504333; also: nearly all actives have a fitted effect of over 60% in size
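In this displacement format the biotinylated H3(5-23) peptide acetylated at Lys14 serves as ligand at 50 nM, with BAZ2B at 50 nM in PBS pH 7.4 containing 0.01% Tween-20. Donor and acceptor beads are 10 ug/mL final.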
Hits are given with their value; - = inactive; ? = inconclusive; . = no result given; [ ] = another dose, or the depositor's remark. Calls follow the shape of the dose curve; as a rule, active = well fitted curve in the direction sought with a large enough effect; inconclusive = small, poorly fitted or top-dose-only effect, or another doubt; inactive = no such curve, though single readings can be large; an effect the other way counts as inactive or inconclusive.

SMILES	L3MBTL1 inh	HP1b binding inh	GLS inhibitor	G9a block	JMJD2A Tudor inh	BAZ2B inh
Cc1oc(-c2ccc(C(=O)N(C)Cc3ccccc3)cc2)nc1CN1CCc2ccccc21	.	-	-	?	28µM	25µM
Cc1ccc(S(=O)(=O)N2CCNC(=O)C2)c(C)c1	-	-	-	56µM	-	-
COc1ccc(C2=NN(C(=O)CSc3nnc(-c4ccccc4F)o3)C(c3ccco3)C2)cc1 (stereo not given)	-	-	-	44.7µM	-	-
COc1ccc(Cl)cc1NC(=O)C(C)N1CCN(C/C=C/c2ccccc2)CC1 (stereo not given)	.	13µM	-	?	3.5µM	50µM
CNC(C)C#Cc1c(-c2cc(OC)c(OC)c(OC)c2)noc1C (stereo not given)	-	-	-	32µM	?	?
CN(C)CCNc1nc2sc3c(c2c(=O)n1Cc1ccccc1)CCCCC3	.	-	-	?	50.1µM	35.5µM
COc1ccc(N=N/C(C(C)=O)=C(/C)O)cc1	-	-	-	-	-	-
CC(=O)N1c2ccc(S(=O)(=O)N3CCC(C(=O)NC(C)c4ccccc4)CC3)cc2CC1C (stereo not given)	-	-	-	?	-	-
CC1CCCCN1c1cc2c(cc1F)c(=O)c(S(=O)(=O)c1ccccc1)cn2Cc1ccccc1 (stereo not given)	.	-	-	-	-	-
Cc1ccc2c(CC(=O)NCCc3ccc(S(N)(=O)=O)cc3)coc2c1	.	-	-	-[12.7 µM]	45µM	-
CCOc1ccc(OCC(=O)NCCS(=O)(=O)N2CCN(c3ccccc3F)CC2)cc1	.	-	-	-	-	-
CC1=C(C(=O)OCc2ccc(C)cc2)C(c2cccc(F)c2F)CC(=O)N1 (stereo not given)	.	-	-	-	-	-
CC(C)CC(=O)Nc1cccc(-c2nc3ncccc3o2)c1	.	-	-	-	-	-
O=C1N=c2ccccc2=C1c1sc(=S)n(NC(=O)c2ccccc2)c1O	.	-	-	40µM	-	?
COc1ccc(C2CC(c3ccccc3)=NN2C(=O)COC(=O)c2cccc(N)c2)cc1 (stereo not given)	-	-	-	.	?	.
COCCCN1C(=O)C(=O)/C(=C(/O)c2ccc(OCC(C)C)cc2C)C1c1cccnc1 (stereo not given)	-	-	-	?	79µM	-
FC(F)(F)c1ccc(-c2nc3ccccc3s2)cc1	.	.	-	.	.	.
Cc1ccc(CNC(=O)CS(=O)Cc2nc(-c3ccccc3C)oc2C)cc1 (stereo not given)	.	-	-	50.1µM	-	-
Cc1cc(O)ccc1Nc1nc2ccccc2nc1Nc1ccc(O)cc1C	-	-	-	4.47µM	89.1µM	50.1µM
CCN(CCCNC(=O)CNC(=O)Cn1cnc2ccccc2c1=O)c1ccccc1	.	-	-	2.2µM	-	-
CC(=O)Nc1ccc(NC(=O)CN2C(=O)CC(c3ccco3)Sc3ccccc32)cc1 (stereo not given)	.	-	-	-	?	-
COc1ccc(C(=O)NCc2ccc3c(c2)CCN3C(=O)c2ccc(C)cc2)cc1	.	-	-	-	?	-
CCn1c(CNC(=O)c2ccc(OC)cc2)nnc1SCC(=O)c1ccccc1	-	?	-	-	20µM	-
OCc1ccccc1SSc1ccccc1CO	.	?	?	.	14µM	.
Cc1nc(C(F)(F)F)c(C(=O)N/N=C(\N)c2ccccn2)s1	.	-	-	-	79µM	10µM
SMILES	L3MBTL1 inh	HP1b binding inh	GLS inhibitor	G9a block	JMJD2A Tudor inh	BAZ2B inh
COc1ccc(OCc2nnc3n2N=C(c2ccc(C)cc2)CS3)cc1	.	-	-	?	-	-
N#Cc1ccsc1NC(=O)CN1CCN(c2ccccc2)CC1	-	-	-	-	-	-
COc1ccc(C2NC(=S)N3C(c4ccc(OC)c(OC)c4)NC(=S)N23)cc1OC (stereo not given)	.	.	-	.	.	.
CN(C)c1ccc(/C=C(/C#N)C(=O)NCc2ccccc2)o1	-	-	-	3.5µM	-	-
O=C(CCCN1C(=O)/C(=C/c2cccs2)SC1=S)NNC(=O)c1ccc(F)cc1	-	-	-	-	-	-
CCOC(=O)c1nc2cc3n(c(C)c-2c1C)C(C)C(C)=C3C (stereo not given)	-	-	-	-[12.7 µM]	-	-
Cc1c(C(=O)O)cccc1-n1c(C)cc(/C=C(/C#N)C(=O)NCc2ccccc2)c1C	?	-	-	50µM	-	56µM
COc1ccccc1N1CCN(Cc2cc(COC(C)C)c3cccnc3c2O)CC1	.	-	-	-	22.4µM	3.98µM
CCOc1cc(/C=C2\C(=O)N(c3ccc(C(N)=O)cc3)N=C2C)ccc1OC(=O)c1cccs1	-	-	?	45µM	-	50µM
COc1ccc(-c2n[nH]c(=S)n2-c2ccc(C)cc2)cc1	.	-	-	0.891µM	?	-
Cc1cccn2cc(CSc3ccccc3N)nc12	.	-	-	?	-	-
N#CC1=C(N)Nc2ncnn2C1c1ccc([N+](=O)[O-])cc1 (stereo not given)	.	-	-	?	-	-
O=C(O)c1ccc(S(=O)(=O)c2ccc3c(c2)C(=O)N(NC(=O)c2ccccc2)C3=O)cc1	.	-	-	-	-	-
O=S(=O)(Nc1ccncc1)c1ccccc1	-	-	-	50µM	-	?
COc1ccccc1CCC(=O)Nc1ccc2c(c1)CN(CCCn1cccn1)CC2	.	-	-	?	-	-
CN1CCN(CC#CCC(O)(c2ccccc2)C2CCCC2)CC1 (stereo not given)	-	-	-	8.9µM	-	?
CCc1ccc(NC(=O)c2noc3c2CCC3)cc1	.	-	-	-[12.7 µM]	56µM	50µM
Cc1ccc(C(=O)NNC(=S)NC(=O)c2ccc(Cl)cc2)cc1	-	-	-	40µM	-	-
CCOC(=O)c1ccccc1NC(=O)NCc1c(-n2cccc2)sc2c1CCCC2	.	-	-	-	-	?
COc1ccc(-c2[nH]ncc2/C=N\NS(=O)(=O)c2ccccc2)cc1OC	.	-	-	50µM	-	-
Cc1ccc2nc(-c3ccccc3)cc(C(=O)N3CCN(c4ccccc4O)CC3)c2c1	-	-	-	50.1µM	?	-
CC(=O)NC(=S)Nc1ccc(NC(=O)c2cccs2)cc1	-	-	-	?	-	-
Cc1ccc(S(=O)(=O)NC(N)=NCCC[C@@H](N)C(=O)Nc2cc(C(F)(F)F)ccc2Cl)cc1	.	.	.	.	-	.
COCCn1c(-c2ccccc2)csc1=Nc1cccnc1	?	?	-	40µM	?	40µM
Cc1nnc(C)n1/N=C/c1ccc(-c2ccccc2Cl)o1	.	-	-	50.1µM	?	-
SMILES	L3MBTL1 inh	HP1b binding inh	GLS inhibitor	G9a block	JMJD2A Tudor inh	BAZ2B inh
O=C(c1ccc(Sc2cccc(Cl)c2)c([N+](=O)[O-])c1)N1CCN(c2ccccn2)CC1	.	?	-	15.8µM	?	?
COc1ccc(/C=C2\SC(=S)N(CCCC(=O)Nc3ccccc3C(=O)O)C2=O)cc1OC	.	-	-	-	?	-
CCc1ccc(OC(C)c2nc(-c3ccc(-n4cccc4)cc3)no2)cc1 (stereo not given)	.	-	-	-	-	-
COc1ccccc1C(c1nnnn1C(C)(C)C)N1CCCCCC1 (stereo not given)	-	-	-	25.1µM	-	-
CC(=O)Nc1cc(C(=O)O)ccc1S(=O)(=O)c1ccc(C)cc1	-	-	-	50µM	-	-
O=C(CCn1ccc2cc(S(=O)(=O)N3CCCC3)ccc21)NCc1ccccc1Br	.	-	-	-	-	-
